Measurements from PubChem BioAssay (NCI).
About 83,000 compounds went through this panel and 20% of them were active in at least one assay; those are over-represented in the sample as a whole.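 A percent growth of 40 corresponds to 60% growth inhibition; 0 means no net growth; -100 means all cells died. Active threshold: below 10.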 Unmarked numbers belong to inactive results. Activity calls are given as the source filed them.

System: HL-60(TB) leukemia
Test: NCI-60 one-dose screen, 48 h (100 = growth as untreated, 0 = no growth, -100 = all killed)
Details: 10 µM unless noted

SMILES	growth
Nc1nc2ccccc2c2c(=O)c3cccc(Cl)c3sc12	93.7%
CCC(=O)NC(O)C(Cl)(Cl)C(C)Cl (stereo not given)	119%
CC(C)(C)c1ccc(OC(=O)Nc2ccccc2)cc1	95.9%
COc1ccc(CN2c3ccccc3Oc3ccccc32)cc1F	54.1%
CCCCCCCCCCOC(=O)c1nn(C(C)=O)c2cc(C)c(C)cc12	101%
C=C(C)[C@@H]1CC[C@]2(C(=O)O)CC[C@]3(C)[C@H](CC[C@@H]4[C@@]5(C)CCC(N)C(C)(C)[C@@H]5CC[C@]43C)[C@@H]12 (stereo not given in full)	-45.5% (active)
CCOC(=O)C1=C(c2ccccc2)N=C2N(c3ccccc3)N=C(C(C)=O)N2C1c1ccc(Br)cc1 (stereo not given)	96.2%
Nc1nc(Nc2ccccc2)n[nH]1	97.7%
Cc1ccc(-c2cc(-c3ccccc3C)[nH]c(=O)c2C#N)s1	80.4%
Cc1[nH]n(C(N)=S)c(=O)c1N=Nc1ccc(F)c(Cl)c1	90.6%
COc1ccc2c(CCc3ccc(Cl)cc3)c3[n+](cc2c1OC)CCc1cc2c(cc1-3)OCO2	10%
Brc1ccc([I+]c2ccc(Br)cc2)cc1	-25.6% (active)
CCN(CC)CCOc1ccc(/C(=C(\C)c2ccc(F)c(OC)c2)c2ccc(Cl)cc2)cc1	-27.9% (active)
Cc1ccc(S(=O)(=O)c2nc(-c3ccccc3)oc2S(C)=O)cc1 (stereo not given)	-47.4% (active)
COc1ccc2nc(NC(=O)c3cccnc3Nc3cc(OC)c(OC)c(OC)c3)sc2c1	51.8%
CCc1nn2c(-c3cc(OC)c(OC)c(OC)c3)c(-c3cc(OC)c(OC)c(OC)c3)nc2s1	59.3%
O=C1Nc2ccccc2/C1=C/C(=O)c1ccc(N2CCOCC2)cc1	49.8%
Clc1ccc2c(NCCCNC3CCCCC3)ccnc2c1	96.1%
C=C1C(=O)O[C@H]2[C@H]1CC/C(Cn1cc(-c3cc(C)c(C)cc3C)nn1)=C\CC[C@@]1(C)O[C@@H]21	-9.09% (active)
O=C(O)C[C@H](O)C[C@H](O)/C=C/c1c(C2CC2)nc2ccccc2c1-c1ccc(F)cc1	66.2%

SMILES	growth
O=C(Nc1nc2ccc(OC(F)(F)F)cc2s1)c1ccc(F)cc1	14.3%
Cc1cc(N2CCCCC2)nc(NC2CCCC(Nc3ccnc4cc(Cl)ccc34)C2)n1 (stereo not given)	-63.6% (active)
CC(=O)c1ccc2oc(=O)n(Cc3ccc(C#N)cc3)c(=O)c2c1	109%
CSc1ccc(-c2ccccc(=O)c2O)cc1	-40.1% (active)
COc1cc(NCCCN)c2ncccc2c1	68%
CC/C=C\C[C@H]1CC=C2C(=O)C=C[C@@H]2CC=CCCCC(=O)O[C@@H](CCCCC)CC=C2C(=O)C=C[C@@H]2CC=CCCCC(=O)O[C@@H](CCCCC)CC=C2C(=O)C=C[C@@H]2CC=CCCCC(=O)O[C@@H](CCCCC)CC=C2C(=O)C=C[C@@H]2CC=CCCCC(=O)O1	-15.3% [7.9 µM] (active)
CCC(C)(C)C(=O)O[C@H]1C[C@@H](C)C=C2C=C[C@H](C)[C@H](CC[C@@H]3C[C@@H](O)CC(=O)O3)[C@H]21	77.1%
C[C@@H]1O[C@@H](O[C@@H]2C[C@H](c3ccc4c(c3O)C(=O)C3=C(C4=O)[C@@]4(O)C(=O)C[C@](C)(O)C[C@@]4(O)C=C3)O[C@H](C)[C@H]2O)CC[C@@H]1O[C@H]1C[C@@H](O)[C@H](O)[C@@H](C)O1	99.4%
Cc1ccc(N=CNN=C(N)N)cc1	87.9%
COc1ccc(NC(=O)CSc2nc(-c3ccc(OC)c(OC)c3)cc(-c3cc(OC)c(OC)c(OC)c3)n2)cc1	115%
CN(C)CCN1C(=O)c2ccc3c4c(ccc(c24)C1=O)C(=O)N(CCN=C=S)C3=O	-51.1% (active)
COc1cnc2c(c1)C(=O)c1c-2n(CCCN2CCCC2)c(=O)c2cc(Cl)ccc12	27.9%
COC(=O)c1ccc2c(c1)n(Cc1ccc3ccccc3c1)c[n+]2Cc1ccc2ccccc2c1	-18.8% (active)
CCCCn1c(-c2ccc(O)cc2)cn2c3c(=O)[nH]c(=O)n(C)c3nc12	48.9%
CCCCCN1C(=O)CCC1=O	88.1%
CCN1C(=O)N(CC)C2C1NN=c1s/c(=C\c3ccc[nH]3)c(=O)n12 (stereo not given)	-48% (active)
O=C(Nc1cccc2cccnc12)c1cc(C(=O)c2ccc(Cl)cc2)n2ccc(-c3ccncc3)cc12	125%
COc1ccc2c(c1)C(=Nc1cc(OC)c(OC)c(OC)c1)C(=O)N2	96.1%
NS(=O)(=O)c1ccc(N2N=C(c3ccc(-c4ccccc4)cc3)CC2c2ccc(Cl)cc2)cc1 (stereo not given)	86.5%
Nc1nc2c(s1)CCc1c-2c(Br)n(Cc2ccccc2)c1Br	51.6%
